Coupling enz = coupling enzyme interference in Giardia aldolase counter-screen; coupling enzyme system counterscreen, AmpLite Red fluorescence; activity change, negative = inhibition, % at 58.2 µM, hits read low; 0.67% of 290,000 active; AID 2472; in the data active means activity change below about -30%
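Compounds tested against the coupling enzymes alone at 57.5 uM final; readout was AmpLite Red fluorescence (525/598 nm) after 20 min at RT.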
Tau fluor counter = counter-screen for tau fibril formation inhibitors | tau K18 P301L Alexa594 fluorescence, heparin fibrillization | Potency, µM (series often up to 57.7 µM) | 0.93% of 280,000 active; active means well fitted curve in the direction sought with a large enough effect; inconclusive means small, poorly fitted or top-dose-only effect, or another doubt; inactive means no such curve, though single readings can be large; an effect the other way counts as inactive or inconclusive; further: nearly all actives have a fitted effect of over 55% in size
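Human K18 P301L tau (15 uM unlabeled plus 0.24 uM Alexa 594-labeled, final) in 100 mM sodium acetate pH 7 was mixed with compound and 20 uM heparin and incubated 6 hr at 37 C.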
Tau ThT inhib = inhibitors of human tau fibril formation, thioflavin T binding; AID 1460; Potency, µM (highest dose often 57.4 µM), hits mostly inhibitors; 2.1% of 270,000 active; recombinant tau K18 P301L (four-repeat tau fragment), heparin-induced fibrillization, ThT fluorescence; active means well fitted curve in the direction sought with a large enough effect; inconclusive means small, poorly fitted or top-dose-only effect, or another doubt; inactive means no such curve, though single readings can be large; an effect the other way counts as inactive or inconclusive; further: nearly all actives have a fitted effect of over 55% in size
Target sequence (P10636 561-689 P618L limits assumed): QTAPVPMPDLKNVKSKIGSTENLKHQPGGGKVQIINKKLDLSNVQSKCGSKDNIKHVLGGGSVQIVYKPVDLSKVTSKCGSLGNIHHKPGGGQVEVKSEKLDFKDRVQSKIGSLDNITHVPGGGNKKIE
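Heparin-induced fibrillization of the P301L-mutant K18 repeat-domain fragment of human tau was followed by ThT binding in quantitative high-throughput format.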
Tau FP inhib = blocks human tau fibril formation measured by polarization. K18 P301L tau heparin fibrillization, Alexa594 FP, 6 h. Potency, µM (highest dose often 57.7 µM), most hits filed as inhibitors. 0.39% of 280,000 active. AID 1468; active means well fitted curve in the direction sought with a large enough effect; inconclusive means small, poorly fitted or top-dose-only effect, or another doubt; inactive means no such curve, though single readings can be large; an effect the other way counts as inactive or inconclusive; further: nearly all actives have a fitted effect of over 55% in size
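Human K18 P301L fragment (15 uM unlabeled plus 0.24 uM Alexa 594-labeled) in 100 mM sodium acetate pH 7 with compound, aggregation induced by 20 uM heparin for 6 hr at 37 C. ThT (30 uM) added for 1 hr, then Alexa 594 FP read.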
Casp1 catalase = counter-screen for redox active human caspase-1 inhibitors with catalase. shares compounds with Coupling enz. caspase-1 Ac-WEHD-AFC fluorescence rate, catalase buffer. Potency, µM (top dose mostly 57.5 µM), usual class: inhibitors. 30 tested, under 10 active. AID 888
CASP1 inh CRC = blocks human caspase-1 activity in concentration-response; 20% of 60 active; Potency, µM (top dose mostly 57.5 µM), usual class: inhibitors; purified caspase-1, fluorogenic substrate cleavage; shares compounds with Coupling enz
CASP7 inh CRC = confirmation of allosteric or competitive inhibitors of human caspase-7; shares compounds with Coupling enz; 60 tested, under 10 active; AID 897; recombinant caspase-7, fluorogenic substrate cleavage; Potency, µM (series often up to 57.5 µM), hits mostly inhibitors; active means well fitted inhibition curve with a large enough effect in the main read-out, with a control signal flat, not every such curve was filed as active; inconclusive means small, poorly fitted or top-dose-only effect, or a change in a side signal; inactive means no such curve, though single readings can be large or run the other way
Target sequence (P55210 24-198 limits assumed): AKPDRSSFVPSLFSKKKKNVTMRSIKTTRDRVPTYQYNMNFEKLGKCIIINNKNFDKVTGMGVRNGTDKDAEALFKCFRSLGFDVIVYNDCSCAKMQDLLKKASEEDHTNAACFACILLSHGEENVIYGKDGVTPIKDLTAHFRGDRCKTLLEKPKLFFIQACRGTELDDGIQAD
Target sequence (P55210 207-303 limits assumed): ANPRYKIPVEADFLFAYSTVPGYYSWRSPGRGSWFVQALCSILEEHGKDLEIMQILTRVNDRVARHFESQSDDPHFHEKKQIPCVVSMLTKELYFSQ
CASP7 redox cys = inhibits caspase-7 in cysteine buffer, redox counter-screen | shares compounds with Coupling enz | caspase-7 enzyme with cysteine, fluorogenic substrate, redox counterscreen | Potency, µM (top dose mostly 57.5 µM), usual class: inhibitors | 60 tested, under 10 active
Casp7 catalase = caspase-7 inhibition with catalase present; Caspase-7 Ac-DEVD-AFC fluorescence rate, catalase buffer; AID 909; 30 tested, under 10 active; Potency, µM (series often up to 57.5 µM), actives largely listed as inhibitors; shares compounds with Coupling enz
CASP1 redox cys = counter-screen for redox active caspase-1 inhibitors: cysteine buffer; shares compounds with Coupling enz; recombinant caspase-1, fluorogenic substrate, cysteine buffer; Potency, µM (titrated, usually from 57.5 µM), hits mostly inhibitors; 60 tested, under 10 active; AID 929
Numbers stand for hits; n = inactive; u = inconclusive; x = not tested or not shown; ! = a repeat was not active; [ ] = dose if it differs, or a comment. Shown are actives, neighbours in structure and some others; about 2.7% of the full set was active somewhere. Unless noted, the call rests on the fitted dose curve; in most records, active means well fitted inhibition curve with a large enough effect in the main read-out, with a control signal flat; inconclusive means small, poorly fitted or top-dose-only effect, or a change in a side signal; inactive means no such curve, though single readings can be large or run the other way.

SMILES	Coupling enz	Tau fluor counter	Tau ThT inhib	Tau FP inhib	others
CCC(=O)C1=C(c2cccc([N+](=O)[O-])c2)N(C(=O)CC)n2c(nnc2C2CCCCC2)S1	x	n	u	n
NC(=O)CF	n	x	x	x
CN1CCN(c2ccc(N)cc2Cl)CC1	-32	n	u	n
CC(C)C(C)/C=C/C(C)C1CCC2C3=CC=C4CC(O)CCC4(C)C3CCC21C (centres undefined)	n	n	u	n
COC(=O)NC/C=C\c1nc(CC/C=C\C(=O)O[C@H]2C[C@H]3CC(=O)O[C@@H](/C=C\CC(C)C)C[C@@H]4CC[C@H](C)[C@H](C[C@@H](OC)C[C@H](C2)O3)O4)co1	n	n[11.6 µM]	n[11.5 µM]	n[11.6 µM]
CCCCc1ccc(C(=O)O)nc1	-67!	n	u	n
O=C(Cc1cc(=O)[nH][nH]1)N/N=C/c1cccc2ccccc12	n	u	3.2µM	u
CC(C)C[C@H]1C(=O)N2CCC[C@H]2[C@]2(O)O[C@](NC(=O)[C@@H]3C=C4c5cccc6[nH]c(Br)c(c56)C[C@H]4N(C)C3)(C(C)C)C(=O)N12	n	u	u	n
O=[N+]([O-])O[C@H]1CO[C@H]2[C@@H]1OC[C@H]2O	n	u	n	n
CN1CC[C@@]2(C)c3cc(O)ccc3N(C)C2O1 (some centres undefined)	-72	x	x	x
CN1CC[C@@]2(C)c3cc(OC(=O)Nc4ccccc4)ccc3N(C)[C@@H]12	x	u	32µM	u
COc1cc2c(cc1OC)-c1c(OC)c(OC)c(C=O)c3c1[C@H](C2)N(C)CC3	n	u	22µM	u	CASP1 inh CRC=u;CASP7 inh CRC=n;CASP7 redox cys=n;CASP1 redox cys=u
Nc1nc(/C(=C/CC(=O)O)C(=O)NC2C(=O)N3C(C(=O)O)=CCSC23)cs1 (centres undefined)	n	n	n	u
COc1ccc(OC)c(N2C(=O)NC(=O)/C(=C/c3ccc([N+](=O)[O-])s3)C2=O)c1	-33	u	13µM	14µM
CN1C(=O)NC(=O)/C(=C\C=C\c2ccccc2[N+](=O)[O-])C1=O	n	n	25µM	u
COC1(C)CC(c2ccccc2)c2c(c3ccccc3oc2=O)O1 (centres undefined)	n	x	x	x
CCn1nc(-c2ccccc2)nc2c(=O)n(C)c(=O)nc1-2	-61	n	16µM	u	Casp1 catalase=0.79µM;CASP1 inh CRC=1µM;CASP7 inh CRC=1.6µM;CASP7 redox cys=n;Casp7 catalase=u;CASP1 redox cys=n
CCN1C(=O)/C(=C\c2ccc([N+](=O)[O-])s2)C(=O)NC1=S	-40	u	3.5µM	u
CN1CC[C@@]2(C)c3cc(O)ccc3N(C)[C@@H]12	-78	u	14µM	20µM
COc1ccc(N/N=C/c2c(O)n(-c3ccc(C)c(C)c3)c(=O)[nH]c2=O)cc1	n	n	18µM	u
C=CCN1CC[C@@]2(C)c3cc(O)ccc3CC1[C@@H]2C	n	n	n	n
O=C1C=CC[C@@H]2[C@H]3CCCN4CCC[C@@H](CN12)[C@@H]34	n	n	n	n
COc1ccc(OC)c(N2C(=O)/C(=C/c3ccco3)C(=O)NC2=S)c1	n	x	x	x
C=C(C)C1Cc2c(ccc3c2OC2COc4cc(OC)c(OC)cc4C2C3=O)O1 (centres undefined)	n	n	u	n
CC1(C)C[C@H]2C=C(C=O)[C@]3(C=O)C[C@]3(C)[C@H]2C1	n	n	14µM	u
SMILES	Coupling enz	Tau fluor counter	Tau ThT inhib	Tau FP inhib	others
Nc1ccc(C2(c3ccc(N)cc3)c3ccccc3-c3ccccc32)cc1	n	14µM[quencher]	u	u
CCCc1cc(N2CCN(c3cccc(C)c3C)CC2)n2cnnc2n1	x	n	u	n
COc1cc2c(cc1O)C[C@H]1c3c(cc(OC)c(O)c3-2)CCN1C	n	u	14µM	u	CASP1 inh CRC=32µM;CASP7 inh CRC=n;CASP7 redox cys=n;CASP1 redox cys=n
Cc1nc2c(=O)n(C)c(=O)nc-2n(C)n1	n	n	u	u
CN(C)c1ncc(/C=C2/C(=O)NC(=S)N(C3CCCCC3)C2=O)cn1	n	n	u	n
O=C(Cc1cc(=O)[nH][nH]1)N/N=C/c1ccccc1Cl	n	n	u	u
C[C@H]1C2Cc3ccc(O)cc3[C@]1(C)CCN2CC1CC1	x	n	n	n
CN1CCN(c2ccc(NC(=O)Oc3ccccc3)cc2)CC1	n	n	n	n
COc1ccccc1NC(=O)CCn1cnc2onc(-c3ccc(F)cc3)c2c1=O	x	u	n	n
CC[C@@H]1CN2CCc3cc(OC)c(OC)cc3[C@@H]2C[C@@H]1C[C@H]1NCCc2cc(OC)c(OC)cc21	n	n	n	n
CCCOCCN(C(=O)CCl)c1c(CC)cccc1CC	n	x	x	x

Compound activity: PubChem BioAssay, National Center for Advancing Translational Sciences (NCATS)
